Measurements published in PubChem BioAssay AID1159580 (chemical genetic matrix, 2015).
Where “and” joins values, the source holds several entries; their conditions need not be identical. Equal entries are not always repeated. In all, about 5,500 compounds went through this assay and about 2,000 (36%) were called active. Inconclusive results (about 18%) are left out. Cut-off read from the data, not from the text of the source: active = normalized growth mostly below about 0.91 (no sharp cut-off); inconclusive = no clear call, values can overlap the other calls; inactive = mostly above about 0.92. Some of the results follow.

Assay: chemical genetic growth profiling, strain panel (AID 1159580);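 note: tested at 20 µM; growth read once vehicle control cultures reached saturation at 30 °C; 1 = growth at the plate median or of vehicle wells; lower values mean less growth of the strain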
Settings: S. cerevisiae deletion strains, growth OD

Measured: normalized growth

O=C(O)c1cc(=O)c2c(Cl)cc(Cl)cc2[nH]1
inactive: locus YAL013W, strain DEP1, stronger effect = lower value 1 | locus YAL021C, strain ccr4, stronger effect = lower value 1 | locus YAL026C, strain drs2, stronger effect = lower value 1.02 | locus YAL030W, strain snc1, stronger effect = lower value 1.02 | locus YAL040C, strain CLN3, stronger effect = lower value 0.995 | locus YBL061C, strain skt5, stronger effect = lower value 1.01 | locus YBR009C, strain hhf1, stronger effect = lower value 1 | locus YBR021W, strain FUR4, stronger effect = lower value 1 | locus YBR023C, strain chs3, stronger effect = lower value 1.02 | locus YBR171W, strain sec66, stronger effect = lower value 1.01 | locus YBR229C, strain ROT2, stronger effect = lower value 1.01 | locus YBR231C, strain swc5, stronger effect = lower value 1.02 | locus YBR279W, strain paf1, stronger effect = lower value 1.01 | locus YCL011C, strain gbp2, stronger effect = lower value 1.01 | locus YCL016C, strain dcc1, stronger effect = lower value 1.01 | locus YCL029C, strain bik1, stronger effect = lower value 1.01 | locus YCL061C, strain MRC1 (second series), stronger effect = lower value 0.998 | locus YCL061C, strain MRC1, stronger effect = lower value 1.02 | locus YCL069W, strain vba3, stronger effect = lower value 1 | locus YCR088W, strain abp1, stronger effect = lower value 1.01 | locus YDL005C, strain med2, stronger effect = lower value 1.01 | locus YDL035C, strain GPR1, stronger effect = lower value 1.01 | locus YDL040C, strain nat1, stronger effect = lower value 1.01 | locus YDL074C, strain BRE1, stronger effect = lower value 1 | locus YDL101C, strain DUN1, stronger effect = lower value 1.01 | locus YDL134C, strain PPH21, stronger effect = lower value 1.02 | locus YDL185W, strain tfp1, stronger effect = lower value 1.01 | locus YDL192W, strain arf1, stronger effect = lower value 1.02 | locus YDR001C, strain nth1, stronger effect = lower value 1.01 | locus YDR069C, strain doa4, stronger effect = lower value 1.02 | locus YDR101C, strain arx1, stronger effect = lower value 1.03 | locus YDR137W, strain rgp1, stronger effect = lower value 1.02 | locus YDR150W, strain NUM1, stronger effect = lower value 0.999 | locus YDR159W, strain sac3, stronger effect = lower value 1.01 | locus YDR162C, strain NBP2, stronger effect = lower value 1.02 | locus YDR195W, strain ref2 1.02 | locus YDR297W, strain sur2, stronger effect = lower value 1.01 | locus YDR318W, strain mcm21, stronger effect = lower value 1.02 | locus YDR334W, strain swr1, stronger effect = lower value 1.01 | locus YDR335W, strain msn5, stronger effect = lower value 1.01 | locus YDR363W, strain ESC2, stronger effect = lower value 0.974 | locus YDR388W, stronger effect = lower value 1.01 | locus YDR392W, strain spt3, stronger effect = lower value 0.979 | locus YDR502C, strain sam2, stronger effect = lower value 1.01 | locus YEL003W, strain gim4, stronger effect = lower value 1.01 | locus YEL037C, strain rad23, stronger effect = lower value 1.01 | locus YEL061C, strain CIN8 (second series), stronger effect = lower value 1.01 | locus YEL061C, strain CIN8, stronger effect = lower value 1 | locus YER002W, strain NOP16, stronger effect = lower value 1 | locus YER015W, strain faa2, stronger effect = lower value 1.02 | locus YER016W, strain bim1, stronger effect = lower value 1.01 | locus YER110C, stronger effect = lower value 1.03 | locus YER111C, strain swi4, stronger effect = lower value 1.02 | locus YER155C, strain BEM2 (second series), stronger effect = lower value 1.03 | locus YER155C, strain BEM2, stronger effect = lower value 0.994 | locus YER167W, strain BCK2, stronger effect = lower value 1 | locus YFR010W, strain ubp6, stronger effect = lower value 1.02 | locus YGL078C, strain dbp3, stronger effect = lower value 1.01 | locus YGL086W, strain mad1, stronger effect = lower value 1.02 | locus YGL167C, strain pmr1, stronger effect = lower value 1.02 | locus YGL173C, strain kem1, stronger effect = lower value 1.02 | locus YGL227W, strain vid30, stronger effect = lower value 1.01 | locus YGL240W, strain doc1, stronger effect = lower value 1.02 | locus YGL248W, strain PDE1, stronger effect = lower value 1.01 | locus YGL253W, strain hxk2, stronger effect = lower value 1.02 | locus YGR078C, strain PAC10, stronger effect = lower value 1 | locus YGR135W, strain pre9, stronger effect = lower value 1.03 | locus YGR229C, strain SMI1, stronger effect = lower value 1.05 and 0.981 | locus YGR252W, strain gcn5, stronger effect = lower value 1 | locus YHR013C, strain ard1, stronger effect = lower value 0.987 | locus YHR027C, strain rpn1, stronger effect = lower value 1.02 | locus YHR030C, strain SLT2, stronger effect = lower value 1 | locus YHR079C, strain IRE1 (second series), stronger effect = lower value 1.01 | locus YHR094C, strain hxt1, stronger effect = lower value 1.02 | locus YHR129C, strain ARP1, stronger effect = lower value 1.01 | locus YHR142W, strain chs7, stronger effect = lower value 1.02 | locus YHR200W, strain rpn10, stronger effect = lower value 1.01 | locus YIL066C, strain RNR3, stronger effect = lower value 1.01 | locus YIL073C, strain SPO22, stronger effect = lower value 1.04 | locus YIL125W, strain kgd1, stronger effect = lower value 1.01 | locus YIR030C, strain dcg1, stronger effect = lower value 1.01 | locus YJL092W, strain hpr5, stronger effect = lower value 1.01 | locus YJL095W, strain BCK1 (second series), stronger effect = lower value 1.01 | locus YJL095W, strain BCK1, stronger effect = lower value 0.998 | locus YJL115W, strain asf1, stronger effect = lower value 1.01 | locus YJL129C, strain trk1, stronger effect = lower value 1.01 | locus YJL134W, strain LCB3, stronger effect = lower value 1.01 | locus YJL154C, strain vps35, stronger effect = lower value 1.01 | locus YJL164C, strain tpk1, stronger effect = lower value 1.01 | locus YJL166W, strain qcr8, stronger effect = lower value 1.02 | locus YJL168C, strain set2, stronger effect = lower value 1.02 | locus YJL187C, strain SWE1 (second series), stronger effect = lower value 1
